# Assay results taken from paper PMC7862700, “An all-to-all approach to the identification of sequence-specific readers for epigenetic DNA modifications on cytosine”.
# Assays:
# Assay in all cases: DAPPL (digital affinity profiling via proximity ligation, sequencing); 10 mM Tris-HCl pH 7.5, 50 mM NaCl, 1 mM DTT, 4% glycerol, room temperature, 30 min; GST-TFs on glutathione beads, 16-mer random dsDNA library, 0.1% formaldehyde crosslink after washing; high values mean tight binding
# FLI1 = target: T1, FLI1 (Homo sapiens, UniProt Q01543 1-452); conditions: protein: recombinant; tags: N-terminal GST; dsDNA, one strand shown
# T1 sequence: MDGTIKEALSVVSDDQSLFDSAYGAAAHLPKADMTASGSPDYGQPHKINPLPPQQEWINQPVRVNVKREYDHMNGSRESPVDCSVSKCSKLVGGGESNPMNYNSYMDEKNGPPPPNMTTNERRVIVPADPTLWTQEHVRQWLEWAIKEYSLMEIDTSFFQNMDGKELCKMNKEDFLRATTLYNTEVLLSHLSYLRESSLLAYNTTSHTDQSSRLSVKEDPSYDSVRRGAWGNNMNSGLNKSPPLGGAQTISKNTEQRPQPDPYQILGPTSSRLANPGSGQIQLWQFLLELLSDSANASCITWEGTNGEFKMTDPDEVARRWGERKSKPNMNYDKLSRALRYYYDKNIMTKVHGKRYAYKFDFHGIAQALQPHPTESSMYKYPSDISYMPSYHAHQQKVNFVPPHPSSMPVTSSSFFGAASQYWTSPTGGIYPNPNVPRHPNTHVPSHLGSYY
# Summary of the method: (§1)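 Pools of DNA-barcoded human transcription factors, expressed in yeast as GST fusions on glutathione beads and combined with a tag-only sample, were incubated with 200 nmole of a 16-mer random double-stranded DNA library. Incubation took 30 min at room temperature in Tris/NaCl/DTT/glycerol buffer and was followed by washing, 0.1% formaldehyde crosslinking, proximity ligation (BsaI/T4 ligase, 1 h, 37 °C), PCR amplification and sequencing on an Illumina NextSeq500. Binding signal is the ratio of a hexamer's read frequency for a factor to its frequency for the tag-only sample.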
# ELK1 = target: T2, ELK1 (Homo sapiens, UniProt P19419 1-428); conditions: protein: recombinant; tags: N-terminal GST; dsDNA, one strand shown
# T2 sequence: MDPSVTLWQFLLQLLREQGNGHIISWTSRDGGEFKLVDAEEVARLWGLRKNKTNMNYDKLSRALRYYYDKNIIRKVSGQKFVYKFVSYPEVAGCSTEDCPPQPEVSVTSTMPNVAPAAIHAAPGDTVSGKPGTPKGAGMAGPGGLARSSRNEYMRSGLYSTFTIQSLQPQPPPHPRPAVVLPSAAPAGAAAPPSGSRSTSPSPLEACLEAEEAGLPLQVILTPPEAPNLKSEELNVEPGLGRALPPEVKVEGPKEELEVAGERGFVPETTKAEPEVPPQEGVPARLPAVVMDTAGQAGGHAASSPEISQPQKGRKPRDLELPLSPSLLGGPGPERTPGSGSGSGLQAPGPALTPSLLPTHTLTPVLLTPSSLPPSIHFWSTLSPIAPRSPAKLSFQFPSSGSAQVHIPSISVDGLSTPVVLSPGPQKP
# Summary of the method: as §1
# GABPA = target: T3, GABPA (Homo sapiens, UniProt Q06546 1-454); conditions: protein: recombinant; tags: N-terminal GST; dsDNA, one strand shown
# T3 sequence: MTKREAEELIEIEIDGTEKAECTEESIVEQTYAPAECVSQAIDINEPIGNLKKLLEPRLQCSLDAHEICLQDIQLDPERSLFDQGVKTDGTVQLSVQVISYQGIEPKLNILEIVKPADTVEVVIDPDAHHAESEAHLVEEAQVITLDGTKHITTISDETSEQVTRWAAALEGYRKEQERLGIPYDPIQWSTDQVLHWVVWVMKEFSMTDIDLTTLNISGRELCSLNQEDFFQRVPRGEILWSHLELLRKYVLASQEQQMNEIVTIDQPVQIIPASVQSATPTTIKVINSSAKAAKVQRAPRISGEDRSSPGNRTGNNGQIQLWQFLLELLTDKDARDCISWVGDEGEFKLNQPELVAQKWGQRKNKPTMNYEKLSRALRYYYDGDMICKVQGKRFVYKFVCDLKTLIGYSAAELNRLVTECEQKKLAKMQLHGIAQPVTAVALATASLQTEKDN
# Summary of the method: as §1
# ERG = target: T4, ERG (Homo sapiens, UniProt P11308 1-479); conditions: protein: recombinant; tags: N-terminal GST; dsDNA, one strand shown
# T4 sequence: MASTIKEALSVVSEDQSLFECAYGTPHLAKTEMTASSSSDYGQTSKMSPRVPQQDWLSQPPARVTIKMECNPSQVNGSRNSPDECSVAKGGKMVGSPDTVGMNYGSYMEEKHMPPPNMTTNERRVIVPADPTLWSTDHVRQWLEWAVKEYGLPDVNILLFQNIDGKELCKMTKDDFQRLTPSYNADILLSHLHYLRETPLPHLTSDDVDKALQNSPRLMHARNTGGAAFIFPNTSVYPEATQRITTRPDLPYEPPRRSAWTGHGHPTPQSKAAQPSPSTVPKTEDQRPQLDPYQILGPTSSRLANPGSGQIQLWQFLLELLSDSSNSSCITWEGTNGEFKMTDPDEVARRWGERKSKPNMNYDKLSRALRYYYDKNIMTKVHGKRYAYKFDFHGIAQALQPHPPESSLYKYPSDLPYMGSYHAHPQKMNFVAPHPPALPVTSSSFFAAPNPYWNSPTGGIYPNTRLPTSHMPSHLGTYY
# Summary of the method: as §1
# ELF1 = ELF1 (Homo sapiens, UniProt P32519 1-619); conditions: protein: recombinant; tags: N-terminal GST; dsDNA, one strand shown
# Summary of the method: as §1
# EHF = target: T5, EHF (Homo sapiens, UniProt Q9NZC4 1-300); conditions: protein: recombinant; tags: N-terminal GST; dsDNA, one strand shown
# T5 sequence: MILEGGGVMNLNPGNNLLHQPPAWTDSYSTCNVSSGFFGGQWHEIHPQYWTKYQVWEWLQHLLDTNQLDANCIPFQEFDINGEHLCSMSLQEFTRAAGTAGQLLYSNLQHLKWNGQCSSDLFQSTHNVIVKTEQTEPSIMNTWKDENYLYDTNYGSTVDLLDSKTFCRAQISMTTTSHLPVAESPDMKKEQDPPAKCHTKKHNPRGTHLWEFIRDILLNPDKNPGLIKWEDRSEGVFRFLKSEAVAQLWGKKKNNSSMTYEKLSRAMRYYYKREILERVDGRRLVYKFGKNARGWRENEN
# Summary of the method: as §1
# SPI1 = SPI1 (Homo sapiens, UniProt P17947 1-270); conditions: protein: recombinant; tags: N-terminal GST; dsDNA, one strand shown
# Summary of the method: as §1
# SPIB = SPIB (Homo sapiens, UniProt Q01892 1-262); conditions: protein: recombinant; tags: N-terminal GST; dsDNA, one strand shown
# Summary of the method: as §1
# ELK3 = target: T6, ELK3 (Homo sapiens, UniProt P41970 1-407); conditions: protein: recombinant; tags: N-terminal GST; dsDNA, one strand shown
# T6 sequence: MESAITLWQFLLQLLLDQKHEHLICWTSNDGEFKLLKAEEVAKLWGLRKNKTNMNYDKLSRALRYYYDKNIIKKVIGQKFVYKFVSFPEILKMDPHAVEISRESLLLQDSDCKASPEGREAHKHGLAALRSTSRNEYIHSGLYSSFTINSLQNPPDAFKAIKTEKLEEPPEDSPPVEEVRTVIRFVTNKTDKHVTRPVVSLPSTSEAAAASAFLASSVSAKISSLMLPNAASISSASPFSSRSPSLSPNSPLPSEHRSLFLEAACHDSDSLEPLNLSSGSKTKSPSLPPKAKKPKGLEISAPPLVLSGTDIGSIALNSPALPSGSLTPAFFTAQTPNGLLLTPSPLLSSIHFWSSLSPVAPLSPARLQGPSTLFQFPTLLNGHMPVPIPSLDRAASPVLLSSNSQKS
# Summary of the method: as §1
# FEV = target: T7, FEV (Homo sapiens, UniProt Q99581 1-238); conditions: protein: recombinant; tags: N-terminal GST; dsDNA, one strand shown
# T7 sequence: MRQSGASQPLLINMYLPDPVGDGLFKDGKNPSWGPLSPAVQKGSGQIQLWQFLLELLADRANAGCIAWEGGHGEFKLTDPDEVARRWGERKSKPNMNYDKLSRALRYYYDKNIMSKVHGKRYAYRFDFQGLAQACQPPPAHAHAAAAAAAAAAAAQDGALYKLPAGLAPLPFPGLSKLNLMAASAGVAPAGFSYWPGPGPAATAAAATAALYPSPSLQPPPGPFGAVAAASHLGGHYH
# Summary of the method: as §1
# ETV5 = ETV5 (Homo sapiens, UniProt P41161 1-510); conditions: protein: recombinant; tags: N-terminal GST; dsDNA, one strand shown
# Summary of the method: as §1
# HSF1 = HSF1 (Homo sapiens, UniProt Q00613 1-529); conditions: protein: recombinant; tags: N-terminal GST; chain copies: 3; dsDNA, one strand shown
# Summary of the method: as §1
# SPIC = target: T8, SPIC (Homo sapiens, UniProt Q8N5J4 1-248); conditions: protein: recombinant; tags: N-terminal GST; dsDNA, one strand shown
# T8 sequence: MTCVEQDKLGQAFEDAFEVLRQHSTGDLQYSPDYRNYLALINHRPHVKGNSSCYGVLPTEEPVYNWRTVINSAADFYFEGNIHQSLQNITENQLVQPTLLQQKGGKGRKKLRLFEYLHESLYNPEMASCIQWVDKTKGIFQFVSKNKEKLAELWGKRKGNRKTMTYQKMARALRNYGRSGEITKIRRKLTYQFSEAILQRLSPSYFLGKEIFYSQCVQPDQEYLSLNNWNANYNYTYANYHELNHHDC
# Summary of the method: as §1
# ELF4 = ELF4 (Homo sapiens, UniProt Q99607 1-663); conditions: protein: recombinant; tags: N-terminal GST; dsDNA, one strand shown
# Summary of the method: as §1
# ELK4 = target: T9, ELK4 (Homo sapiens, UniProt P28324-2 1-405); conditions: protein: recombinant; tags: N-terminal GST; dsDNA, one strand shown
# T9 sequence: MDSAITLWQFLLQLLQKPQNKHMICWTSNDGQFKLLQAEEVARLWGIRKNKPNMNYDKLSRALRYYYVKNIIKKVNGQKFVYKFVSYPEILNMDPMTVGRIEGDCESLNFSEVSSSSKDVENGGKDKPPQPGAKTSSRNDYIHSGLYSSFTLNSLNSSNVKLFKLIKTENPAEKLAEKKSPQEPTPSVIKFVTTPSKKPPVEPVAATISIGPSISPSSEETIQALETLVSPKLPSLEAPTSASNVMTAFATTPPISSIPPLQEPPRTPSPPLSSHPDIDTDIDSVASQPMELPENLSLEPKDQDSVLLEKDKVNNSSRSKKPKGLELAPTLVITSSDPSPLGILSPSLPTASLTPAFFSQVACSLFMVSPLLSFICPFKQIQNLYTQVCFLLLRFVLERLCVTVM
# Summary of the method: as §1
# ETV2 = target: T10, ETV2 (Homo sapiens, UniProt O00321 1-342); conditions: protein: recombinant; tags: N-terminal GST; dsDNA, one strand shown
# T10 sequence: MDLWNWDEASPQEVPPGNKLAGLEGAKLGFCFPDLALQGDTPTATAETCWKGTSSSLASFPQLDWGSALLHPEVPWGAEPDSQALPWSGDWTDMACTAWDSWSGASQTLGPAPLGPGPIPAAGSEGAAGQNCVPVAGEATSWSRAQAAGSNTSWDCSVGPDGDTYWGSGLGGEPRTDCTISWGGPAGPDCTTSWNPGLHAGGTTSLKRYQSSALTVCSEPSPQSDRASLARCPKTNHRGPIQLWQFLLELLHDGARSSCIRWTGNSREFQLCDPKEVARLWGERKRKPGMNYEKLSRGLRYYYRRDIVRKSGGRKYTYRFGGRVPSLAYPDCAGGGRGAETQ
# Summary of the method: as §1
# ELF3 = target: T11, ELF3 (Homo sapiens, UniProt P78545 1-371); conditions: protein: recombinant; tags: N-terminal GST; dsDNA, one strand shown
# T11 sequence: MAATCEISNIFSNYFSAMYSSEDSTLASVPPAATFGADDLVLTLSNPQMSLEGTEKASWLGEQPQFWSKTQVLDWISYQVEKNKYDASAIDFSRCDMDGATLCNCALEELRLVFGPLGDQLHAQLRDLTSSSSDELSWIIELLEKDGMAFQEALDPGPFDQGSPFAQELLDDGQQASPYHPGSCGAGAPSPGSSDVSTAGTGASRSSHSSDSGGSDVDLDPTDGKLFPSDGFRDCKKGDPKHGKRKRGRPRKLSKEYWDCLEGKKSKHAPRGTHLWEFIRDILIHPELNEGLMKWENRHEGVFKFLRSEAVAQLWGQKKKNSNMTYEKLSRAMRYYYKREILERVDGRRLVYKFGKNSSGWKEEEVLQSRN
# Summary of the method: as §1
# CRX = CRX (Homo sapiens, UniProt O43186 1-299); conditions: protein: recombinant; tags: N-terminal GST; dsDNA, one strand shown
# Summary of the method: as §1
# ETV1 = ETV1 (Homo sapiens, UniProt P50549 1-477); conditions: protein: recombinant; tags: N-terminal GST; dsDNA, one strand shown
# Summary of the method: as §1
# HSF1, sequence (Q00613 whole entry): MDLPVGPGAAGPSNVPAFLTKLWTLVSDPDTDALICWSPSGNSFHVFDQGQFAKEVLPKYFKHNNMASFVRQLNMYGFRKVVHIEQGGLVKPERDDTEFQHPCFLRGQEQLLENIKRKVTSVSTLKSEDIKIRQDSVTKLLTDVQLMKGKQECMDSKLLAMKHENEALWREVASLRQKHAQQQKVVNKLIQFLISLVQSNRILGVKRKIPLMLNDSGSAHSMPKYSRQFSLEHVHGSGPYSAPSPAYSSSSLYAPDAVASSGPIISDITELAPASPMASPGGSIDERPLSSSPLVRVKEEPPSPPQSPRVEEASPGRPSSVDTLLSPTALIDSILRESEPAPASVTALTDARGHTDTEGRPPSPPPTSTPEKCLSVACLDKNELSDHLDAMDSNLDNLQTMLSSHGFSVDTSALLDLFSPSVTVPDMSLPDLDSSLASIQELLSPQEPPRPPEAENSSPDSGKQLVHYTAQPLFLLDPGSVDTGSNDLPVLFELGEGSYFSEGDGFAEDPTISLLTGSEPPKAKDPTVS
# SPIB, sequence (Q01892 whole entry): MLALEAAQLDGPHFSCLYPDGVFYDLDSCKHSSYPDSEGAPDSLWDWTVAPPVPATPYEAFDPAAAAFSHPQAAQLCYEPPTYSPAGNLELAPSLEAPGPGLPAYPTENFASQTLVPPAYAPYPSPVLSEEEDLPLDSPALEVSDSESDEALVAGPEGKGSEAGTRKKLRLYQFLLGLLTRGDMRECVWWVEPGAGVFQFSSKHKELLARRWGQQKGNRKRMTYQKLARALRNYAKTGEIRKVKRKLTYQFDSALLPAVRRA
# ETV1, sequence (P50549 whole entry): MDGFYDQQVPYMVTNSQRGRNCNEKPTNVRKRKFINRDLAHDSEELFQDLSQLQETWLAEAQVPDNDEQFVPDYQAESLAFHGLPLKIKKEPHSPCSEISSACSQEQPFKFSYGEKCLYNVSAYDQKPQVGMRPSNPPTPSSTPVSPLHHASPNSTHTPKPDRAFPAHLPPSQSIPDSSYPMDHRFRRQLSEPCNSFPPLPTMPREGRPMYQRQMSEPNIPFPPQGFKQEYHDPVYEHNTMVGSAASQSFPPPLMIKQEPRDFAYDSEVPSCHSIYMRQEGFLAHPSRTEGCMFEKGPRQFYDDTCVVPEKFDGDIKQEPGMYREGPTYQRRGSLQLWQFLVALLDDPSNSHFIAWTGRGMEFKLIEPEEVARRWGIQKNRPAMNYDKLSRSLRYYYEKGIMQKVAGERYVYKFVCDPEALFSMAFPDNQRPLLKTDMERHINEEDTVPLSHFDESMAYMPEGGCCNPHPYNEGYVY
# ELF4, sequence (Q99607 whole entry): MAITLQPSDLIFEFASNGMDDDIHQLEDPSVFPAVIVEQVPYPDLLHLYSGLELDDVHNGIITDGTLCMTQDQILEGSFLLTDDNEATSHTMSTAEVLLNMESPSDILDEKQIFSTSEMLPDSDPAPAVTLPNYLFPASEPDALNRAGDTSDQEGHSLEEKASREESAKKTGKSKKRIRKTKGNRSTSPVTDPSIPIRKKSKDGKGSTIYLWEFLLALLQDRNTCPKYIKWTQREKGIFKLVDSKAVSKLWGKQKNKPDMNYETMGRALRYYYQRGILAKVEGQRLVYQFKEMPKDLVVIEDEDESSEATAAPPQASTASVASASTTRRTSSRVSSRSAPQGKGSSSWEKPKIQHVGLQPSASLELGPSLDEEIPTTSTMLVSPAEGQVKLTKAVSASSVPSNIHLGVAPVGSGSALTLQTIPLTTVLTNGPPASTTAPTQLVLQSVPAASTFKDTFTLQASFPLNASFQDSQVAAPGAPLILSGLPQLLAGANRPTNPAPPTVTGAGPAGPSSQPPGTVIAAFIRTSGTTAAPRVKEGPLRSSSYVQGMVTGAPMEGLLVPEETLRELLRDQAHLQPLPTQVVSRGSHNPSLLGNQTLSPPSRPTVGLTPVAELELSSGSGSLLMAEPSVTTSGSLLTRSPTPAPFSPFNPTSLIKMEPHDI
# ETV5, sequence (P41161 whole entry): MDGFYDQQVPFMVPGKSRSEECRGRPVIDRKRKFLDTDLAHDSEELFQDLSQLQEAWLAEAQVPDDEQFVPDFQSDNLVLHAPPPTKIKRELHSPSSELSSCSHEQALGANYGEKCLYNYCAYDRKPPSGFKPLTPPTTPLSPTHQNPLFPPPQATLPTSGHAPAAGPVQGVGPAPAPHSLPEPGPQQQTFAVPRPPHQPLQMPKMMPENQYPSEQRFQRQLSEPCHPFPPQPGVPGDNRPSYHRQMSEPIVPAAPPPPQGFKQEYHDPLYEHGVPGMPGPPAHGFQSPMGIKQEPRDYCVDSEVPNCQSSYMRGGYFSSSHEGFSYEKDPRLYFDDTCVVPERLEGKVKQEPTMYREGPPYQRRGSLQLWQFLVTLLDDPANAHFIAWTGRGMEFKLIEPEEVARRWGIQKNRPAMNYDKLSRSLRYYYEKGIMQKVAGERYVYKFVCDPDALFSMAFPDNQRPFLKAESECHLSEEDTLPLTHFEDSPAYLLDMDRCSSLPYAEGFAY
# ELF1, sequence (P32519 whole entry): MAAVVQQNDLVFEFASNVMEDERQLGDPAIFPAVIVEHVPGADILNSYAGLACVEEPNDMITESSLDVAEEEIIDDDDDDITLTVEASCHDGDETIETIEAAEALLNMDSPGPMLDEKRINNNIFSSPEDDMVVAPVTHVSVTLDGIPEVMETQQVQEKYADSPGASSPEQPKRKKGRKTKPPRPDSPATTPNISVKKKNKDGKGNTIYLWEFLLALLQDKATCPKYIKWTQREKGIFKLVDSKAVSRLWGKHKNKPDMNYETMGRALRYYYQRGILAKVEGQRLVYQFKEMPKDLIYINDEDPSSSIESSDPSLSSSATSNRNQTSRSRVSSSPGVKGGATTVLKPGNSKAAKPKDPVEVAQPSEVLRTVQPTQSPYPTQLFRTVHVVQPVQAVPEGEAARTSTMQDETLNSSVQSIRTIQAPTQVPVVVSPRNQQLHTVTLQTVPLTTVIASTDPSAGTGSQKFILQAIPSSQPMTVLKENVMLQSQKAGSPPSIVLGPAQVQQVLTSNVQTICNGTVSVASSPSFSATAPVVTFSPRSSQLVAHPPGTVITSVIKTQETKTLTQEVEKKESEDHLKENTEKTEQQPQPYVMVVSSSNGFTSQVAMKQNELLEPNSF
# CRX, sequence (O43186 whole entry): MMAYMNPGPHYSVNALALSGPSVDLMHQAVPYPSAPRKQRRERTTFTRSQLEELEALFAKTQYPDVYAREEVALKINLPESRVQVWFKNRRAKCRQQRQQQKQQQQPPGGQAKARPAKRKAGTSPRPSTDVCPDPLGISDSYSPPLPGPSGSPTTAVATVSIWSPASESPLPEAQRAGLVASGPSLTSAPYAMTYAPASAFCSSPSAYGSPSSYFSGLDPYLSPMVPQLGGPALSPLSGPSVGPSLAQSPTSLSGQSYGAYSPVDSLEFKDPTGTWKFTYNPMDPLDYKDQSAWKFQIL
sequence,measurement,setting,value
TTCCGC,binding signal,FLI1,"3.03 fold enrichment (6-mer frequency, TF over GST control)"
same,binding signal,ELK1,"3.07 fold enrichment (6-mer frequency, TF over GST control)"
same,binding signal,GABPA,"2.79 fold enrichment (6-mer frequency, TF over GST control)"
same,binding signal,ERG,"3.22 fold enrichment (6-mer frequency, TF over GST control)"
same,binding signal,ELF1,"2.85 fold enrichment (6-mer frequency, TF over GST control)"
same,binding signal,EHF,"3.08 fold enrichment (6-mer frequency, TF over GST control)"
same,binding signal,SPI1,"4.75 fold enrichment (6-mer frequency, TF over GST control)"
same,binding signal,SPIB,"3.15 fold enrichment (6-mer frequency, TF over GST control)"
same,binding signal,ELK3,"3.03 fold enrichment (6-mer frequency, TF over GST control)"
same,binding signal,FEV,"3.1 fold enrichment (6-mer frequency, TF over GST control)"
same,binding signal,ETV5,"3.42 fold enrichment (6-mer frequency, TF over GST control)"
same,binding signal,HSF1,"1.34 fold enrichment (6-mer frequency, TF over GST control)"
same,binding signal,SPIC,"3.62 fold enrichment (6-mer frequency, TF over GST control)"
same,binding signal,ELF4,"2.82 fold enrichment (6-mer frequency, TF over GST control)"
same,binding signal,ELK4,"2.57 fold enrichment (6-mer frequency, TF over GST control)"
same,binding signal,ETV2,"2.79 fold enrichment (6-mer frequency, TF over GST control)"
same,binding signal,ELF3,"3.06 fold enrichment (6-mer frequency, TF over GST control)"
same,binding signal,CRX,"1.26 fold enrichment (6-mer frequency, TF over GST control)"
same,binding signal,ETV1,"3.17 fold enrichment (6-mer frequency, TF over GST control)"
